Each structure is given as a SMILES string. Structures can show the parent of a compound that is named as a salt. Unmarked numbers belong to inactive results.

The first test concerns Plasmodium falciparum NF54/iGP1_RE9H ulg8 stage V gametocytes. Briefly: gametocyte viability (luciferase signal relative to DMSO control) (% of DMSO control); higher = less gametocytocidal activity, active = 50 or less. Particulars: concentration: 1 µM; exposure time: 72 h. Here is the method: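 Synchronous P. falciparum NF54/iGP1_RE9H ulg8 mature stage V gametocytes (day 12) were exposed to Cayman Epigenetics Screening Library compounds at 10 µM or 1 µM for 72 h at 37 °C. Viability was read as RE9H luciferase bioluminescence, normalised to DMSO plate controls (100%); 50 µM methylene blue was the positive control.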
As for `CCOC(=O)NCCCC(=O)NCCc1ccccc1`, the gametocyte viability is 89.7.

On to `COc1cc2c(cc1OCCCN1CCCC1)N=C(N)C21CCC1`, for which the gametocyte viability is 89.9.

Regarding `CC(NC(=O)c1ccccc1/N=C/c1c(O)ccc2ccccc12)c1ccccc1` (stereo not given) [Sirtinol], the gametocyte viability was 102.

As for `CCCc1cc2c(N3CCN(C4=NCC(C)(C)S4)CC3)ncnc2s1` [MI-2 (hydrochloride)], the gametocyte viability was 80.6.

`CN(C)Cc1ccc(S(=O)(=O)n2ccc(/C=C/C(=O)NO)c2)cc1` [Resminostat (hydrochloride)]: the gametocyte viability is 94.8.

For the molecule `O=C(O)CC[C@H](O)C(=O)O` [L-α-Hydroxyglutaric Acid (sodium salt)], the gametocyte viability was 92.7.

With `CCn1c2ccccc2c2cc(CNCc3ccccc3OC)ccc21` [HLCL-61 (hydrochloride)], the gametocyte viability was 85.

Turning to `COc1ccc(S(=O)(=O)ON=C2C=C(C)C(=O)C(C)=C2)cc1`, the gametocyte viability was 87.3.

For `C#Cc1cccc(Nc2ncnc3cc(OC)c(OCCCCCCC(=O)NO)cc23)c1`, the gametocyte viability is 58.7.

For `Nc1nc(=S)c2[nH]cnc2[nH]1` [6-Thioguanine], the gametocyte viability was 90.1.

On to `O=c1oc2c(O)c(O)cc3c(=O)oc4c(O)c(O)cc1c4c23` [Ellagic Acid], for which the gametocyte viability was 101.

`CC(C)(CNC(=O)c1cccc(-c2noc(C(F)(F)F)n2)c1)c1coc(-c2ccccc2)n1`: the gametocyte viability was 90.2.

With `C=C1C(=O)O[C@@H](CCC)[C@@H]1C(=O)O` [Butyrolactone 3], the gametocyte viability is 97.4.

Turning to `Nc1c(S(=O)(=O)c2ccccc2)c2nc3ccccc3nc2n1-c1ccc(F)cc1`, the gametocyte viability was 66.8.

For `CCCCCCCCCCCCCCCc1cccc(O)c1C(=O)O` [Anacardic Acid], the gametocyte viability is 84.7.

As for `COc1cc2c(cc1-c1c(C)noc1C)ncc1[nH]c(=O)n([C@H](C)c3ccccn3)c12`, the gametocyte viability is 91.5.

As for `Oc1cc(O)cc(/C=C/c2ccc(Br)cc2)c1` [4'-bromo-Resveratrol], the gametocyte viability was 51.7.

Regarding `O=C(Cc1ccccc1)Nc1ccc2oc(-c3ccc(Cl)cc3Cl)nc2c1`, the gametocyte viability was 80.3.

As to `COC(=O)c1ccc(N2CCN(C)CC2)c(NC(=O)c2cccc(OC)c2)c1`, the gametocyte viability is 85.8.

For `COc1cc2nc(N3CCCC3)nc(NCCCCCN3CCCC3)c2cc1OC`, the gametocyte viability was 92.2.

Still in this test, the particulars now being: concentration: 10 µM; exposure time: 72 h.
Regarding `CCOC(=O)NCCCC(=O)NCCc1ccccc1`, the gametocyte viability is 94.3.

As to `COc1cc2c(cc1OCCCN1CCCC1)N=C(N)C21CCC1`, the gametocyte viability is 93.7.

For `CC(NC(=O)c1ccccc1/N=C/c1c(O)ccc2ccccc12)c1ccccc1` (stereo not given) [Sirtinol], the gametocyte viability is 95.

For `CCCc1cc2c(N3CCN(C4=NCC(C)(C)S4)CC3)ncnc2s1` [MI-2 (hydrochloride)], the gametocyte viability is 63.3.

For `CN(C)Cc1ccc(S(=O)(=O)n2ccc(/C=C/C(=O)NO)c2)cc1` [Resminostat (hydrochloride)], the gametocyte viability was 77.8.

Take `O=C(O)CC[C@H](O)C(=O)O` [L-α-Hydroxyglutaric Acid (sodium salt)]: the gametocyte viability is 86.7.

`CCn1c2ccccc2c2cc(CNCc3ccccc3OC)ccc21` [HLCL-61 (hydrochloride)]: the gametocyte viability is 94.

For `COc1ccc(S(=O)(=O)ON=C2C=C(C)C(=O)C(C)=C2)cc1`, the gametocyte viability is 43.2 (active).

With `C#Cc1cccc(Nc2ncnc3cc(OC)c(OCCCCCCC(=O)NO)cc23)c1`, the gametocyte viability was 56.7.

As for `Nc1nc(=S)c2[nH]cnc2[nH]1` [6-Thioguanine], the gametocyte viability was 94.6.

Consider `O=c1oc2c(O)c(O)cc3c(=O)oc4c(O)c(O)cc1c4c23` [Ellagic Acid], for which the gametocyte viability was 95.3.

In the case of `CC(C)(CNC(=O)c1cccc(-c2noc(C(F)(F)F)n2)c1)c1coc(-c2ccccc2)n1`, the gametocyte viability is 83.2.

With `C=C1C(=O)O[C@@H](CCC)[C@@H]1C(=O)O` [Butyrolactone 3], the gametocyte viability was 89.9.

Take `Nc1c(S(=O)(=O)c2ccccc2)c2nc3ccccc3nc2n1-c1ccc(F)cc1`: the gametocyte viability was 56.6.

With `CCCCCCCCCCCCCCCc1cccc(O)c1C(=O)O` [Anacardic Acid], the gametocyte viability is 82.9.

For `COc1cc2c(cc1-c1c(C)noc1C)ncc1[nH]c(=O)n([C@H](C)c3ccccn3)c12`, the gametocyte viability is 97.8.

On to `Oc1cc(O)cc(/C=C/c2ccc(Br)cc2)c1` [4'-bromo-Resveratrol], for which the gametocyte viability is 6.07 (active).

With `O=C(Cc1ccccc1)Nc1ccc2oc(-c3ccc(Cl)cc3Cl)nc2c1`, the gametocyte viability was 51.9.

`COC(=O)c1ccc(N2CCN(C)CC2)c(NC(=O)c2cccc(OC)c2)c1`: the gametocyte viability was 82.1.

As to `COc1cc2nc(N3CCCC3)nc(NCCCCCN3CCCC3)c2cc1OC`, the gametocyte viability was 18.9 (active).

The record behind these values is the supplement of paper PMC12297408.
